Laboratory results taken from PubChem BioAssay AID1508600 (Functional Genomics Laboratory (NCATS/FGL), 2020).
The campaign covered roughly 53,000 sequences. About 3,700 (7%) were called active.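 The calls were made as follows: active = gene knockdowns whose robust z-score for IL-1 alpha signal is at least 2 or at most -2, so actives lie on both sides; inactive = the rest.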 This excerpt belongs to a sample that is enriched for actives.

Assay: Components of the Cytosolic LPS Sensing Pathway: Gene Identification via Genome-wide siRNA Screen;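 also: robust z of the log signal after scaling to non-targeting control siRNA wells of the plate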
Conditions: RAW264.7 macrophages, IL-1a HTRF, actives lie on both sides, screened at 100 nM (by protocol), cells primed 5 h with Pam3CSK4 first
Summary of the method: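 Supernatant IL-1a by HTRF from RAW264.7 cells primed with Pam3CSK4 (5 hours) and transfected with LipidA (24 hour) after 48h siRNA knockdown at 100 nM; cell viability checked with CellTiter-Glo.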

z-score, inactive:
GGUAAUGAAUAGGAAACUCTT against Ostm1 -0.773
GGUCAGAAAUUCUAAGUUGTT against Gpatch2 1.09
CCUAUGUGCGUUCCAAGCATT against Eif5b -0.432
GUACAAGUGUGGACCCUUATT against Chchd2 0.409
GGAAGAUGUCCAAACCCGCTT against Tspan4 0.671
GGAGCUGGUGGAUCUGAAGTT against Ubfd1 1.26
CGACCUAACCAACAUGCUUTT against Asap3 0.0248
GGACCCAGAGAAGAUCAAATT against Etfrf1 0.514
GGACUUCACAUUCUUGAGATT against A130010J15Rik -0.232
GGAAGGUAUCCACUGUGCATT against Nme6 -1.46
GGCCAAGACACCCUUGUUUTT against Zfp524 -0.376
GGUGAUGGUCCAGAUUAACTT against Plpbp -0.0895
GCACUUUGUAUAUCUUUCCTT against Btd 1.51
GGAGAAGGUUCACUCUGAUTT against Traf1 -0.666
GCCUCAUCGUAUAUAAAAUTT against Atp5mpl -1.64
GGAUGCUGACAAAAAUAUCTT against Iars 0.447
GCCAGGAAUAGUGAUUAUUTT against Atp11c -1.19
GCUUCUAAAUUUGGUUCUGTT against 9830163H01Rik -0.389
GGCAAAUUAUUAGUACAGUTT against Gabpa 1.41
GGGCUUACUGCUUAAUAGATT against Fundc2 0.481
GCUCGGUAGGUAUUUUCUGTT against Tmem164 -0.13
GCCAGGUUUUCUCCAUAGATT against Tmem44 -0.841
CCCAUACAAAGCACUUACATT against Otub1 0.589
GGCUCUCUGGCUUACUAAGTT against Mrpl37 1.09
GGAAGACAAUAAGAAGUGGTT against Niban2 -0.576
CGUGCCAGACCUAUAGCUUTT against Mlxip -0.226
GGGCCAUACCAUUUGGGUGTT against Wdr38 0.142
GGAUUUCCUUGGUUCUUUUTT against Mylip 0.145
GGACUUCUACACCUCGAAATT against Amz2 -1.05
GGUGGACUCUGUUUAAAAATT against Mtnr1a 0.971
GGAAGCAGUUCAUGUUAAGTT against Dtx4 1.12
GGUUCUGAACACAUUUCCATT against Cyp2d13 -1.07
GGGUGCAUCCCAUUCUCUUTT against Pld1 -0.0755
GGCAAUAAUCUUAGAGGUUTT against 9530068E07Rik 0.499
GGUGGUGUCAACCUUAAAATT against Nrsn1 0.253
GGACCCAUCGAAACCUCUATT against Pirb -0.0759
GCAAGGUCAAUCAAUCGUATT against Taar1 0.548
GGGAUUUUCAGGGAGAUUUTT against Plekho1 1.46
GGCUAACUCCUUAAAACCUTT against Aldh18a1 -0.372
GCUAAGGACACAAAAUCCATT against Slc38a10 0.129
GGCAUCUUUCAUAAAACCGTT against Atad3aos -0.622
CGAGAGAAGCCCAUCAUCATT against Nrg4 1
GCCUCACUUUGACUGUCGCTT against Tpgs2 -0.289
GGAGUUAAACAAACAGAGUTT against Psma6 -0.855
GGCGAACUGAAGGAUAUGGTT against Anapc5 0.835
CGGUCAAGGACAGGAAGUGTT against Eif4b 0.518
GGAUACGAUCCAGUGUGCCTT against Lyzl4 1.04
GGAGGGAUCUAAGGAACAGTT against Fgf8 0.263
CCAAGAUUCAUAAGAAGGCTT against Tas2r131 0.646
GCCCGUCCUGUUUGGAUUATT against Wdr53 0.501
CCAUGCCCACUGGAUAGAUTT against Nat14 -1.21
CCGUCCGAUGAAAAACAGGTT against Prm1 -0.128
GGAUAUCACCUUCGAGAUATT against Ankrd7 -0.0496
GGUGUAUCUGUUCUGUUAATT against Impg1 -0.559
CGCAAUUCAGGUACCAAAUTT against Ndufv1 -0.0623
GGACUUCUCAUCCUAUUUATT against Iah1 -0.638

z-score, active:
GCUCAGUCAUGUGACCGCATT against Fbxl18 2.93
CCGUGGGUUUUUUGAAUCUTT against Slc6a1 2.63
GGGACAGUGGACCAUUAUGTT against Rnf8 -2.41
GACACCACAGUCAAAUCUGTT against Agr2 -2.26
GGAUGGACCAUCAGCUUCATT against Olfr1152 -2.25
GGUUUAUGGAGCAAGUGAUTT against Actr3 -2.07
GGGUUUUUGUCAAAUCUGUTT against Ttc5 -2.24
GGUCAUGGUCUGAGAUUCUTT against Txnl4a -2.34
GGAAUCAGUGACCUUUUUCTT against Arf2 -2.05
GCCUAUCAGAAGCUGUUAATT against Eif2ak2 3.59
GGACUUUACAAUAAAACAGTT against Dkk4 -2.2
CCCAGGUAGUAUACAAGGUTT against Pcdh1 2.42
GGAAGGGUAAAUUUAGAAGTT against Arrdc3 2.83
